target: HNRNPU (UniProt Q00839); assay: cross-linking mass spectrometry; settings: DSBSO, in cells or nuclear extract, not told apart
Sequence (Q00839 whole entry): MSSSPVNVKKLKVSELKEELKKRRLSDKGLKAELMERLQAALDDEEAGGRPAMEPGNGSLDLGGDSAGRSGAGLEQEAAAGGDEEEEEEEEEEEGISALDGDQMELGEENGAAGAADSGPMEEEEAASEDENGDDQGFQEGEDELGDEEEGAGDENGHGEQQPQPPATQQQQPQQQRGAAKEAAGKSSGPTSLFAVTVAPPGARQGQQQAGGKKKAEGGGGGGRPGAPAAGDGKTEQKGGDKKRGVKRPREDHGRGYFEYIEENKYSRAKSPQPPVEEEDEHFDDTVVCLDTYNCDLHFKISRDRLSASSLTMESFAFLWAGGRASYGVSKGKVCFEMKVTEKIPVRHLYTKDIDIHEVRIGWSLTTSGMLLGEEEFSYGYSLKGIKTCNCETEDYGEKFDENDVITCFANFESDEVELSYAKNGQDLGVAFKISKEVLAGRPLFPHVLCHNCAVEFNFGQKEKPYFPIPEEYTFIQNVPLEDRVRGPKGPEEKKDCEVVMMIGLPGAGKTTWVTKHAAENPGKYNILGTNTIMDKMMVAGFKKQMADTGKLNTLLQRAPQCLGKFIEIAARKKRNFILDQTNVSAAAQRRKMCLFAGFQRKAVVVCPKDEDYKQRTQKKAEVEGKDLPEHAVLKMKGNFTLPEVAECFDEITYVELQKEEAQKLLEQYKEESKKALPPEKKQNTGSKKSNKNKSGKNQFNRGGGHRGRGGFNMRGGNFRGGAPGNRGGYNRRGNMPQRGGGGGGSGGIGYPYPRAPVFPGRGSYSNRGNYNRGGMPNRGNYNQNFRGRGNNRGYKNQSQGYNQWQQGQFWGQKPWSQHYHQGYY

Chain of HNRNPR, O43390 (O43390 whole entry): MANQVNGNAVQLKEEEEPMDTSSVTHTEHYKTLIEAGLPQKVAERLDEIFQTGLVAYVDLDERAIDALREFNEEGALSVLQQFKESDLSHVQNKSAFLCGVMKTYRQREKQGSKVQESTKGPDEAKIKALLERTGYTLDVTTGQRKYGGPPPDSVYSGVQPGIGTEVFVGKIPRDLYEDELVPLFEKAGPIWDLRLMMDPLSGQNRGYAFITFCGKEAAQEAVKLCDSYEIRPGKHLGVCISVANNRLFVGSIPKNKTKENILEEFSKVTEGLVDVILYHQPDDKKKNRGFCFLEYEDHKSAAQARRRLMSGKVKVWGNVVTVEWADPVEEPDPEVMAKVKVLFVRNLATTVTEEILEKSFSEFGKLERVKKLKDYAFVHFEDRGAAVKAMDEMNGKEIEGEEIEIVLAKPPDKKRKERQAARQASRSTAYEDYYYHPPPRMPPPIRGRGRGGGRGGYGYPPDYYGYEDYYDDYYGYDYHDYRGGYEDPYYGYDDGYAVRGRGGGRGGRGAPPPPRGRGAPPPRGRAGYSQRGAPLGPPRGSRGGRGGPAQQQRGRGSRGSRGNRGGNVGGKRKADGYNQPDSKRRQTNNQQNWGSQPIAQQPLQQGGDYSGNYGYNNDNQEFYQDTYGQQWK
Chain of HNRNPDL, O14979 (O14979 whole entry): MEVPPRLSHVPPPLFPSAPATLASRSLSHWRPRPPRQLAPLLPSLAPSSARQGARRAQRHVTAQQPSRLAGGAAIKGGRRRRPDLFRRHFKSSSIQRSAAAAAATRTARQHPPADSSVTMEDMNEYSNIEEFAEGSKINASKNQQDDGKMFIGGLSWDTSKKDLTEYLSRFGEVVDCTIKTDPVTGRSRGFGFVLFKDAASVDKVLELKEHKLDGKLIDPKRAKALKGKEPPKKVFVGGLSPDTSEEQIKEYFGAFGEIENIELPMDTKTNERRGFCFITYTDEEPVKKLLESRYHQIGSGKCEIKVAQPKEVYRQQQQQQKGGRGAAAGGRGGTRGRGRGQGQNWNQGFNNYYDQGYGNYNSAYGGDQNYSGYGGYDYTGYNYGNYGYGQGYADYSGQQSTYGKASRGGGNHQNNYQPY
Chain of GART, P22102 (P22102 whole entry): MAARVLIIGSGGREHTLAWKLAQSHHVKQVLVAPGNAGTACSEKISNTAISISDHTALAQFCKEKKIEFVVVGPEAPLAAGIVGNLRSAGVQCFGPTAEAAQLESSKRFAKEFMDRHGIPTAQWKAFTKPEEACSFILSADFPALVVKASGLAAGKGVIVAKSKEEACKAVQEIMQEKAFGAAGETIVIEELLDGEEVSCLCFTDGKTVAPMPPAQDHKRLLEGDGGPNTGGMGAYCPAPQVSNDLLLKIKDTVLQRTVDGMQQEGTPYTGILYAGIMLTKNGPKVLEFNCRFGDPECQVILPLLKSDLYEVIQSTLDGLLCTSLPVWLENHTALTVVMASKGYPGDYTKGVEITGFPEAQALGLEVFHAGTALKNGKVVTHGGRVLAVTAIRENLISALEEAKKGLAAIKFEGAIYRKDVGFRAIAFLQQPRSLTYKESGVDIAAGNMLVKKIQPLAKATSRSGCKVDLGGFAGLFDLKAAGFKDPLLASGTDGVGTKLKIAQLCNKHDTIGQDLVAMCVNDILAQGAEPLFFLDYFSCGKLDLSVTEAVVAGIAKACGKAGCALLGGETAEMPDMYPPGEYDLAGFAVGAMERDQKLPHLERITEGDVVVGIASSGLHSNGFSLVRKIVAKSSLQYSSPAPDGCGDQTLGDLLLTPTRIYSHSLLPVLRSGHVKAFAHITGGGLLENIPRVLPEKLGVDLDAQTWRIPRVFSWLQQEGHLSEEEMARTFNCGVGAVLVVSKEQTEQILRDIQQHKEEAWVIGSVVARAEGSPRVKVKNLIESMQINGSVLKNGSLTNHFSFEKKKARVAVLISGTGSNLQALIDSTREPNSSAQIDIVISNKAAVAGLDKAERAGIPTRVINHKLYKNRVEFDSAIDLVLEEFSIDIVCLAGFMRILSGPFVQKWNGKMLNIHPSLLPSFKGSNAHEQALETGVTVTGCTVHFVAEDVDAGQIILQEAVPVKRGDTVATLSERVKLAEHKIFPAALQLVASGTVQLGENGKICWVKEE

| Substance | cross-linked residues |
| --- | --- |
| GART, P22102 | K251 - K331 |
| HNRNPR, O43390 | K359 - K181 |
| HNRNPDL, O14979 | K302 - K352 |
